APEX1 inh: qHTS Assay for Inhibitors of the Human Apurinic/apyrimidinic Endonuclease 1 (APE1); Potency, µM (doses to about 65.8 µM), actives largely listed as inhibitors; recombinant APE1, TAMRA/BHQ-2 abasic DNA cleavage fluorescence; DNA repair nuclease/redox regulator APEX1 (Homo sapiens), P27695; 350,000 compounds, 0.35% hits; further: nearly all actives have a fitted effect of over 55% in size
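Incision of a quenched TAMRA/BHQ-2 THF abasic-site duplex (50 nM) by 0.75 nM APE1, after 15 min compound preincubation, measured as fluorescence increase over three 60 s reads. Values normalized to buffer, DMSO and NSC13755 control wells.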
GLS inh: qHTS for Inhibitors of Glutaminase (GLS) | Glutaminase kidney isoform, mitochondrial (Homo sapiens), O94925 | GLS enzymatic activity, qHTS titration | Potency, µM (titrated, usually from 45.5 µM), most hits filed as inhibitors | 410,000 compounds, 0.21% hits
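hKGA in 45 mM KH2PO4 pH 8.2, 0.02% Tween-20 with pin-transferred compounds; 1 mM L-glutamine (stock) plus glutamate oxidase/HRP/Amplex Red coupling added. Fluorescence read initially and after 30 min at RT.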
TDP1 block: qHTS Assay for Inhibitors of Tyrosyl-DNA Phosphodiesterase (TDP1). recombinant TDP1, AlphaScreen DNA substrate cleavage. Potency, µM (doses to about 130 µM), usual class: inhibitors. 350,000 compounds, 0.28% hits. Tyrosyl-DNA phosphodiesterase 1 (Homo sapiens), Q9NUW8; further: nearly all actives have a fitted effect of over 40% in size
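Recombinant human Tdp1 (E. coli-expressed, 1 nM final) preincubated with compounds 15 min at room temperature, then 5'-biotin/3'-phosphotyrosine-FITC DNA substrate (15 nM final) added for 5 min. AlphaScreen beads (10 ug/ml final) added 10 min; cleavage lowers signal.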
BLM inh-1: qHTS Assay for Inhibitors of Bloom's syndrome helicase (BLM) | RecQ-like DNA helicase BLM (Homo sapiens), P54132 | recombinant BLM DNA unwinding, fluorescence dequenching | Potency, µM (doses to about 56.1 µM), hits mostly inhibitors | 350,000 compounds, 0.2% hits; further: nearly all actives have a fitted effect of over 35% in size
RECQ1 inh-1: qHTS Assay for Inhibitors of RecQ-Like Dna Helicase 1 (RECQ1); AID 2549, 2010; ATP-dependent DNA helicase Q1 (Homo sapiens), P46063; RECQ1 DNA unwinding, red fluorescence kinetic read; Potency, µM (highest dose often 57.3 µM), hits mostly inhibitors; 240,000 compounds, 0.54% hits; further: nearly all actives have a fitted effect of over 30% in size
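RECQ1T1 50 nM; forked duplex (20 bp + 30-nt ss tails) 200 nM, ATP 2 mM final; pH 8.0, 2 mM MgCl2, 2.5 ug/ml poly(dI-dC); 15 min compound preincubation; discontinuous kinetic read over 2 h at RT.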
PGK inhibitor: qHTS Assay to Find Inhibitors of Phosphoglycerate Kinase | Phosphoglycerate kinase, glycosomal (Trypanosoma brucei brucei), P07378 | PGK/GAPDH coupled, Kinase-Glo luminescence, 60 min | Potency, µM (doses to about 57.5 µM), usual class: inhibitors | 380,000 compounds, 0.043% hits | AID 602233, 2012; further: nearly all actives have a fitted effect of over 60% in size
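Luminescent ATP detection (Kinase-Glo Plus) follows a 60-minute room-temperature incubation, with wells lacking PGK as controls. Buffer: 100 mM TEA (pH 7.6), 5 mM MgCl2, 0.01% Tween-20. Coupling enzyme GAPDH (100 nM final) supplies unstable 1,3-BPG in-well.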
BLM inh-2: qHTS Confirmation Assay for Inhibitors of Bloom's syndrome helicase (BLM). 220 compounds, 40% hits. shares compounds with BLM inh-1. Potency, µM, most hits filed as inhibitors. BLM DNA unwinding, fluorescence quenching, biochemical;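 further: strand separation dequenches TAMRA so unwinding raises red fluorescence; series mostly up to about 69 µM; nearly all actives have a fitted effect of over 45% in size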
RECQ1 inh-2: Confirmation qHTS Assay for Inhibitors of RecQ-Like Dna Helicase 1 (RECQ1) - Round 2 Cherry Picks. 1,100 compounds, 15% hits. shares compounds with RECQ1 inh-1. Potency, µM (top dose mostly 119 µM), usual class: inhibitors. recombinant RECQ1 DNA unwinding, red fluorescence. AID 504841, 2011; further: nearly all actives have a fitted effect of over 50% in size
Large screens that a line does not name were inactive (follow-up assays come after a bar, where shown). A selection: hits, their analogues and other compounds. The true share with any hit is near 0.85%. The call rests on the fitted dose curve; in most records, active means well fitted curve in the direction sought with a large enough effect; inconclusive means small, poorly fitted or top-dose-only effect, or another doubt; inactive means no such curve, though single readings can be large; an effect the other way counts as inactive or inconclusive.

CC1OC(OCC2OC(Oc3cc(O)c4c(c3)OC(c3ccc(O)cc3)CC4=O)C(O)C(O)C2O)C(O)C(O)C1O (configuration not stated)	none (no result: GLS inh, PGK inhibitor)
CCc1ccc(C(=O)c2cn(CC(=O)Nc3cccc(OC)c3)c3ccc(OC)cc3c2=O)cc1	GLS inh inconclusive, BLM inh-1 20µM (no result: TDP1 block, RECQ1 inh-1) | BLM inh-2 20µM
N#C/C(=C\c1ccc(OC(=O)c2cccs2)cc1)c1nc2ccccc2[nH]1	BLM inh-1 20µM | BLM inh-2 inactive
COC(=O)c1ccc(COc2ccc(/C=C(\C#N)c3nc4ccccc4[nH]3)cc2OC)o1	BLM inh-1 14µM, RECQ1 inh-1 inconclusive (no result: TDP1 block) | BLM inh-2 inconclusive | RECQ1 inh-2 79µM
CSCC[C@H](NC(=O)[C@H](CCCN=C(N)N)NC(=O)[C@@H]1CCCN1C(=O)[C@H](Cc1ccccc1)NC(=O)[C@H](C)NC(=O)[C@H](CC(C)C)NC(=O)[C@H](Cc1ccc(O)cc1)NC(=O)[C@H](CC(N)=O)NC(=O)[C@@H](N)CCSC)C(N)=O	none (no result: GLS inh, PGK inhibitor)
COc1cccc(=O)c2c(C)n(CC(=O)c3ccccc3)c(C)c12	BLM inh-1 25µM | BLM inh-2 inactive
COc1ccc(NC(=O)C(C)(C)Oc2ccc(Cl)cc2)cn1	none (no result: BLM inh-1, RECQ1 inh-1)
CCCN1C(=O)c2ccccc2NC1c1ccc(OC)c(COc2ccc([N+](=O)[O-])c(C)c2)c1 (configuration not stated)	none (no result: APEX1 inh, GLS inh, BLM inh-1, RECQ1 inh-1, PGK inhibitor)
CCCN1CNc2c(c(=O)[nH]c(=S)n2CCc2cc(Cl)ccc2Cl)C1	none (no result: APEX1 inh, GLS inh, BLM inh-1, RECQ1 inh-1, PGK inhibitor)
Cc1c(NC(=O)/C(C#N)=C/c2ccccc2)c(=O)n(-c2ccccc2)n1C	none
CCC1(c2ccc(OC)cc2)NC(=O)N(C)C1=O (configuration not stated)	none (no result: GLS inh, PGK inhibitor)
CCCCN1Cc2c(nc3cc(-c4ccco4)[nH]n3c2=O)C1=O	BLM inh-1 18µM | BLM inh-2 inactive
N#Cc1c2nc3ccccc3nc2n2cc(NC(=O)c3ccc(F)cc3)ccc12	BLM inh-1 13µM | BLM inh-2 7.3µM
Cc1ccc(-n2cccc2/C=C2\C(=N)N3N=C(c4ccco4)SC3=NC2=O)cc1	APEX1 inh 10µM, GLS inh inconclusive, TDP1 block 56µM, BLM inh-1 20µM, RECQ1 inh-1 inconclusive, PGK inhibitor inconclusive | BLM inh-2 29µM | RECQ1 inh-2 inconclusive
Cc1cccc(C)c1N1C(=O)[C@@H]2C(c3ccccc3Cl)=NO[C@@H]2C1=O	none
CN(C)[C@H]1C(=O)C(C(=O)NCN2CCCC2)=C(O)[C@]2(O)C(=O)C3=C(O)c4c(O)cccc4[C@](C)(O)[C@H]3C[C@H]12	GLS inh inconclusive, TDP1 block 0.2µM, BLM inh-1 14µM (no result: APEX1 inh, RECQ1 inh-1, PGK inhibitor) | BLM inh-2 20µM
Cn1c(SCC(=O)c2cc(Cl)c(Cl)s2)nnc1-c1ccco1	BLM inh-1 13µM | BLM inh-2 inconclusive
O=C(Nc1ccc2nc(-c3cccs3)[nH]c2c1)c1cccs1	none
CCn1ncc(Br)c1C(=O)Nc1ccc(C(=O)OC(C)C)cc1	BLM inh-1 3.5µM | BLM inh-2 inconclusive
COCCn1cnnc1SCC(=O)Nc1sc2c(c1C#N)CCC2	none (no result: BLM inh-1, RECQ1 inh-1)
Nc1c(C(=O)NC2CC2)sc2nc3c(c(-c4ccco4)c12)CC/C3=C/c1ccco1	GLS inh 1.8µM, BLM inh-1 5.6µM, PGK inhibitor inconclusive | BLM inh-2 inconclusive
C=C1C=CS(=O)(=O)N(Cc2ccccc2)C1	none (no result: GLS inh, PGK inhibitor)
Cn1nc(C(=O)Nc2nc3ccccc3[nH]2)c2ccccc2c1=O	RECQ1 inh-1 inconclusive | RECQ1 inh-2 inconclusive
CC(C)CN(C(=O)COC(=O)c1cc2c(s1)CCC2)C1CCS(=O)(=O)C1 (configuration not stated)	APEX1 inh 13µM, GLS inh inconclusive, TDP1 block 13µM, BLM inh-1 25µM, RECQ1 inh-1 inconclusive, PGK inhibitor inconclusive | BLM inh-2 inconclusive
CC[C@H](C)[C@H](NC(=O)[C@H](CC(=O)O)NC(=O)[C@H](CC(C)C)NC(=O)[C@H](Cc1cnc[nH]1)NC(=O)[C@H](C)NC(=O)[C@H](Cc1ccccc1)NC(=O)[C@H](Cc1ccc(O)cc1)NC(=O)[C@@H](NC(=O)[C@H](C)NC(=O)[C@H](CCC(=O)O)NC(=O)[C@H](CCC(=O)O)NC(=O)[C@H](CC(=O)O)NC(=O)CCC(=O)O)C(C)C)C(=O)N[C@H](C(=O)N[C@@H](Cc1c[nH]c2ccccc12)C(=O)O)[C@@H](C)CC	none (no result: GLS inh, PGK inhibitor)

High-throughput results deposited in PubChem BioAssay by National Center for Advancing Translational Sciences (NCATS).
